In PubChem BioAssay AID1159580 (chemical genetic matrix, 2015):
Out of some 5,500 compounds screened, about 2,000 (36%) were called active. Not shown: some 18% with an inconclusive outcome. Cut-off read from the data, not from the text of the source: active = normalized growth mostly below about 0.91 (no sharp cut-off); inconclusive = no clear call, values can overlap the other calls; inactive = mostly above about 0.92. The list shows a part of the results.

Assay: chemical genetic growth profiling, strain panel (AID 1159580);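 note: tested at 20 µM; growth read once vehicle control cultures reached saturation at 30 °C; 1 = growth at the plate median or of vehicle wells; lower values mean less growth of the strain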
Conditions: growth OD

Measured: normalized growth

C=C[C@@](C)(O)CCC1C(=C)CCC2[C@@](C)(CO)CCC[C@]12C (some centres undefined)
inactive: S. cerevisiae deletion strains, locus YJR066W, strain TOR1, hits give low values 0.868 | S. cerevisiae deletion strains, locus YJR075W, strain HOC1, hits give low values 1.05 | S. cerevisiae deletion strains, locus YKL068W, hits give low values 1.02 | S. cerevisiae deletion strains, locus YKL085W, strain MDH1 (second series), hits give low values 0.994 | S. cerevisiae deletion strains, locus YKL085W, strain MDH1, hits give low values 0.994 | S. cerevisiae deletion strains, locus YKL160W, strain elf1, hits give low values 0.966 | S. cerevisiae deletion strains, locus YKL190W, strain CNB1, hits give low values 1.06 | S. cerevisiae deletion strains, locus YKR001C, strain vps1, hits give low values 1 | S. cerevisiae deletion strains, locus YKR026C, strain gcn3, hits give low values 1.08 | S. cerevisiae deletion strains, locus YKR091W, strain srl3, hits give low values 1.07 | S. cerevisiae deletion strains, locus YLL001W, strain dnm1, hits give low values 0.935 | S. cerevisiae deletion strains, locus YLL026W, hits give low values 1.03 | S. cerevisiae deletion strains, locus YLR027C, strain aat2, hits give low values 0.997 | S. cerevisiae deletion strains, locus YLR039C, strain RIC1, hits give low values 0.868 | S. cerevisiae deletion strains, locus YLR058C, strain SHM2, hits give low values 1 | S. cerevisiae deletion strains, locus YLR102C, strain apc9, hits give low values 1.05 | S. cerevisiae deletion strains, locus YLR113W, strain HOG1, hits give low values 0.891 | S. cerevisiae deletion strains, locus YLR221C, strain rsa3, hits give low values 0.982 | S. cerevisiae deletion strains, locus YLR258W, strain gsy2, hits give low values 1 | S. cerevisiae deletion strains, locus YLR268W, strain sec22, hits give low values 0.959 | S. cerevisiae deletion strains, locus YLR320W, strain mms22, hits give low values 0.98 | S. cerevisiae deletion strains, locus YLR330W, strain CHS5, hits give low values 1.05 | S. cerevisiae deletion strains, locus YLR342W, strain FKS1 (second series), hits give low values 0.883 | S. cerevisiae deletion strains, locus YLR342W, strain FKS1, hits give low values 0.999 | S. cerevisiae deletion strains, locus YLR370C, strain arc18, hits give low values 1.04 | S. cerevisiae deletion strains, locus YLR418C, strain cdc73, hits give low values 1.07 | S. cerevisiae deletion strains, locus YML016C, strain PPZ1, hits give low values 1.04 | S. cerevisiae deletion strains, locus YML032C, strain rad52, hits give low values 0.912 | S. cerevisiae deletion strains, locus YML120C, strain ndi1, hits give low values 0.974 | S. cerevisiae deletion strains, locus YML124C, strain tub3, hits give low values 1.04 | S. cerevisiae deletion strains, locus YMR058W, strain fet3, hits give low values 0.992 | S. cerevisiae deletion strains, locus YMR078C, strain ctf18, hits give low values 1.05 | S. cerevisiae deletion strains, locus YMR129W, hits give low values 1.06 | S. cerevisiae deletion strains, locus YMR205C, strain PFK2, hits give low values 0.969 | S. cerevisiae deletion strains, locus YMR223W, strain ubp8, hits give low values 0.995 | S. cerevisiae deletion strains, locus YMR231W, strain pep5, hits give low values 1.05 | S. cerevisiae deletion strains, locus YMR263W, strain SAP30, hits give low values 1.07 | S. cerevisiae deletion strains, locus YMR307W, strain GAS1, hits give low values 0.91 | S. cerevisiae deletion strains, locus YNL067W, strain RPL9B, hits give low values 0.979 | S. cerevisiae deletion strains, locus YNL071W, strain lat1, hits give low values 1 | S. cerevisiae deletion strains, locus YNL153C, strain GIM3, hits give low values 0.971 | S. cerevisiae deletion strains, locus YNL183C, strain NPR1, hits give low values 0.842 | S. cerevisiae deletion strains, locus YNL209W, strain ssb2, hits give low values 0.984 | S. cerevisiae deletion strains, locus YNL233W, strain BNI4, hits give low values 1.07 | S. cerevisiae deletion strains, locus YNL248C, strain rpa49, hits give low values 0.983 | S. cerevisiae deletion strains, locus YNL250W, strain rad50, hits give low values 0.995 | S. cerevisiae deletion strains, locus YNL271C, strain bni1, hits give low values 1 | S. cerevisiae deletion strains, locus YNL307C, strain MCK1, hits give low values 1.03 | S. cerevisiae deletion strains, locus YNL322C, strain KRE1 (second series), hits give low values 0.933 | S. cerevisiae deletion strains, locus YNR049C, strain mso1, hits give low values 1.06 | S. cerevisiae deletion strains, locus YNR052C, strain pop2, hits give low values 0.929 | S. cerevisiae deletion strains, locus YOL006C, strain TOP1, hits give low values 0.948 | S. cerevisiae deletion strains, locus YOL012C, strain htz1 1.69 | S. cerevisiae deletion strains, locus YOL147C, strain pex11, hits give low values 1.04 | S. cerevisiae deletion strains, locus YOR001W, strain rrp6, hits give low values 0.986 | S. cerevisiae deletion strains, locus YOR061W, strain CKA2, hits give low values 0.955 | S. cerevisiae deletion strains, locus YOR069W, strain VPS5, hits give low values 1.02 | S. cerevisiae deletion strains, locus YOR070C, strain gyp1, hits give low values 0.982 | S. cerevisiae deletion strains, locus YOR080W, strain dia2, hits give low values 1.01 | S. cerevisiae deletion strains, locus YOR083W, strain WHI5, hits give low values 0.939 | S. cerevisiae deletion strains, locus YOR106W, strain vam3, hits give low values 0.933 | S. cerevisiae deletion strains, locus YOR136W, strain idh2, hits give low values 1.01 | S. cerevisiae deletion strains, locus YOR144C, strain elg1, hits give low values 0.989 | S. cerevisiae deletion strains, locus YOR265W, strain rbl2, hits give low values 1.03 | S. cerevisiae deletion strains, locus YOR270C, strain vph1, hits give low values 0.839 | S. cerevisiae deletion strains, locus YOR290C, strain snf2, hits give low values 0.916 | S. cerevisiae deletion strains, locus YOR316C, strain cot1, hits give low values 1.06 | S. cerevisiae deletion strains, locus YPL051W, strain arl3, hits give low values 0.935 | S. cerevisiae deletion strains, locus YPL078C, strain atp4, hits give low values 0.939 | S. cerevisiae deletion strains, locus YPL240C, strain hsp82, hits give low values 1.06 | S. cerevisiae deletion strains, locus YPL256C, strain CLN2, hits give low values 0.915 | S. cerevisiae deletion strains, locus YPR141C, strain kar3, hits give low values 1.07 | S. cerevisiae deletion strains, locus YPR163C, strain tif3, hits give low values 0.977 | S. cerevisiae deletion strains, locus YPR167C, strain met16, hits give low values 1.01 | S. cerevisiae deletion strains, strain wtn01, hits give low values 0.945 | S. cerevisiae strains, strain wild type, hits give low values 1
active: S. cerevisiae deletion strains, locus YKL009W, strain mrt4, hits give low values 0.776 | S. cerevisiae deletion strains, locus YLL041C, strain sdh2, hits give low values 1.08 [resistant] | S. cerevisiae deletion strains, locus YLR262C, strain YPT6 (second series), hits give low values 0.733 | S. cerevisiae deletion strains, locus YLR357W, strain rsc2, hits give low values 1.16 [resistant] | S. cerevisiae deletion strains, locus YLR371W, strain rom2, hits give low values 1.12 [resistant] | S. cerevisiae deletion strains, locus YLR384C, strain iki3, hits give low values 1.09 [resistant] | S. cerevisiae deletion strains, locus YMR125W, strain sto1, hits give low values 1.13 [resistant] | S. cerevisiae deletion strains, locus YNL298W, strain CLA4, hits give low values 0.88 | S. cerevisiae deletion strains, locus YOR184W, strain ser1, hits give low values 0.679 | S. cerevisiae deletion strains, locus YOR231W, strain MKK1, hits give low values 0.85 | S. cerevisiae deletion strains, locus YPL106C, strain sse1, hits give low values 1.22 [resistant] | S. cerevisiae deletion strains, locus YPL241C, strain CIN2, hits give low values 1.07 [resistant] | S. cerevisiae deletion strains, locus YPR119W, strain clb2, hits give low values 1.07 [resistant]
